Results taken from PubChem BioAssay (Tox21).
Inconclusive results are not listed. Active and inactive are the calls of the source. Calls follow the shape of the full dose curve.

How the values were obtained:
[1] = target: Acetylcholinesterase (Homo sapiens) (UniProt P22303); experiment: Acetylcholinesterase (AChE) small molecule antagonists: colormetric cell-based qHTS assay (AID 1347395); also: nearly all actives have a fitted effect of over 30% in size
Summary of the method: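 Quantitative HTS in attached SH-SY5Y cells: 30 min compound exposure, then 90 min with acetylthiocholine and DTNB at 37 C; colour from thiocholine reports AChE activity.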

[2] = target: Acetylcholinesterase (Homo sapiens) (UniProt P22303); experiment: Acetylcholinesterase (AChE) small molecule antagonists: enzyme-based qHTS assay (AID 1347397); settings: Potency: AChE enzyme activity inhibition; outcome: AChE enzyme activity inhibition; also: nearly all actives have a fitted effect of over 55% in size
Summary of the method: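 Absorbance-based detection of thiocholine with DTNB served as the read-out. Recombinant human AChE was exposed to compound for 30 min at RT before a 10 min RT incubation with acetylthiocholine.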

[3] = target: Acetylcholinesterase (Homo sapiens) (UniProt P22303); experiment: Acetylcholinesterase (AChE) small molecule antagonists: fluorescence cell-based qHTS assay (AID 1347398); settings: Potency: AChE activity; outcome: AChE activity; also: nearly all actives have a fitted effect of over 50% in size
Summary of the method: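 Fluorimetric cell-based assay: intact SH-SY5Y cells, 30 min compound preincubation at 37 C, acetylthiocholine substrate with thiol probe Thiolite Green, 40 min RT development, fluorescence 490/520 nm.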

[4] = target: Acetylcholinesterase (Homo sapiens) (UniProt P22303); experiment: Acetylcholinesterase (AChE) small molecule antagonists: enzyme-based qHTS assay with human liver microsomes (AID 1347399); settings: Potency: qHTS inhibition; outcome: qHTS inhibition; also: nearly all actives have a fitted effect of over 60% in size
Summary of the method: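 Recombinant human AChE (50 mU/mL in the enzyme mix) and human liver microsomes (0.25 mg/mL final) were preincubated with compound and NADPH (0.25 mg/mL final) for 30 min at 37 C. Acetylthiocholine/DTNB was then added; thiocholine was read colorimetrically after 10 min at room temperature.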
% is scaled to controls: 0 for no effect and ±100 for the full control effect.

Chain of Acetylcholinesterase (Homo sapiens) (P22303 whole entry, looked up): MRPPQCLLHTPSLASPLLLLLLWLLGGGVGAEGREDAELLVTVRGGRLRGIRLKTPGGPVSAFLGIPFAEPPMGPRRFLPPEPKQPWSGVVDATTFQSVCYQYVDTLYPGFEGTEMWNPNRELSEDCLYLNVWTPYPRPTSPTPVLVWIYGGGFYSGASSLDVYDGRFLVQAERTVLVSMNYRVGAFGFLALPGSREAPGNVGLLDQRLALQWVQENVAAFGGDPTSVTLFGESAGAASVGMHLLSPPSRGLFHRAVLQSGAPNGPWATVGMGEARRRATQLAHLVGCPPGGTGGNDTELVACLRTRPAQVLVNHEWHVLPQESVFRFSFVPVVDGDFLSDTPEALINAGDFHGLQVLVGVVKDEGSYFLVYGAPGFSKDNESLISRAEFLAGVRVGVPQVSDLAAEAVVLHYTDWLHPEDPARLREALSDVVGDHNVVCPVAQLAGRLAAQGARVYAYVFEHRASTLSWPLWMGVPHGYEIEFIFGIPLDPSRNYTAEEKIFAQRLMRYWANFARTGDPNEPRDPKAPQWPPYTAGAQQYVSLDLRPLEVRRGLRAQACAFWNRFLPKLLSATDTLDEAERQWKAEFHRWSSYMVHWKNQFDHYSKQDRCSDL

CC(=O)NO
inactive: Potency [1] | Potency [2] | Potency [3] | Potency [4]

CC1(C)CCC(C)(C)c2cc(C(=O)Nc3ccc(C(=O)O)cc3)ccc21
inactive: Potency [1] | Potency [2] | Potency [3] | Potency [4]

C[C@@H](O)[C@H]1C(=O)N2C(C(=O)O)=C(SCCN=CN)C[C@H]12
inactive: Potency [1] | Potency [2] | Potency [3] | Potency [4]

CC(C)(C)OC(=O)c1ccc(O)cc1
inactive: Potency [1] | Potency [2] | Potency [3] | Potency [4]

COC(=O)Nc1nc2ccc(C(=O)c3ccccc3)cc2[nH]1
inactive: Potency [1] | Potency [2] | Potency [3] | Potency [4]

CCC(Cl)CCC(Cl)C(Cl)CC(Cl)C(Cl)C(Cl)CCl (configuration not stated)
inactive: Potency [1] | Potency [2] | Potency [3] | Potency [4]

CC(C)(O)c1ccc(CNC(=O)c2cccnc2Oc2ccc(F)cc2)cc1
inactive: Potency [1] | Potency [2] | Potency [3] | Potency [4]

CCC(C)SSC(C)CC (configuration not stated)
inactive: Potency [1] | Potency [2] | Potency [3] | Potency [4]

CCOC(=O)[C@H](CCc1ccccc1)N[C@@H](C)C(=O)N1[C@H](C(=O)O)C[C@@H]2CCC[C@@H]21
inactive: Potency [1] | Potency [2] | Potency [3] | Potency [4]

CC(CN(C)C)CN1c2ccccc2CCc2ccccc21 (configuration not stated)
inactive: Potency [1] | Potency [2] | Potency [3] | Potency [4]

OCCN1CCOCC1
inactive: Potency [1] | Potency [2] | Potency [3] | Potency [4]

COC(OC)(C(=O)c1ccccc1)c1ccccc1
inactive: Potency [1] | Potency [2] | Potency [3] | Potency [4]

CC1CN(c2cc3c(cc2F)c(=O)c(C(=O)O)cn3-c2ccc(F)cc2F)CCN1 (configuration not stated)
inactive: activity, negative = inhibition [1] 1.81% [at 10.5 µM] | activity change, negative = inhibition [2] 0.0761% [at 10.5 µM] | activity change, negative = inhibition [3] 3.28% [at 10.5 µM] | activity change, negative = inhibition [4] 5% [at 10.5 µM]

COCCCC/C(=N\OCCN)c1ccc(C(F)(F)F)cc1
inactive: Potency [1] | Potency [2] | Potency [3] | Potency [4]

SCCSCCS
inactive: Potency [1] | Potency [2] | Potency [3] | Potency [4]

NCc1ccccc1
inactive: Potency [1] | Potency [2] | Potency [3] | Potency [4]

Nc1nc(Cl)nc2c1ncn2[C@@H]1O[C@H](CO)[C@@H](O)[C@@H]1F
inactive: Potency [1] | Potency [2] | Potency [3] | Potency [4]

C/C(=C\C(C)CC(C)CC(C)C)C1CC(=O)OC1=O (configuration not stated)
inactive: Potency [1] | Potency [2] | Potency [3] | Potency [4]

O=[Si]=O
inactive: Potency [1] | Potency [2] | Potency [3] | Potency [4]

CC(=O)NC(Cc1ccccc1)C(=O)O (configuration not stated)
inactive: Potency [1] | Potency [2] | Potency [3] | Potency [4]

O=C1CCCN1C1CCCCC1
inactive: Potency [1] | Potency [2] | Potency [3] | Potency [4]

CC1=CCC2C(C1)C2(C)C (configuration not stated)
inactive: Potency [1] | Potency [2] | Potency [3] | Potency [4]

c1cc2c3c(c1)ccc1cccc(c13)C2
inactive: Potency [1] | Potency [2] | Potency [3] | Potency [4]

CCC(CC)C(C)CCOC(C)=O (configuration not stated)
inactive: Potency [1] | Potency [2] | Potency [3] | Potency [4]

COc1ccc(NS(=O)(=O)c2ccc(N)cc2)nn1
inactive: Potency [1] | Potency [2] | Potency [3] | Potency [4]

O=C1OC(=O)c2ccccc21
inactive: Potency [1] | Potency [2] | Potency [3] | Potency [4]

CC(=O)OCC1=C(C(=O)O)N2C(=O)[C@@H](NC(=O)Cc3cccs3)[C@H]2SC1
inactive: Potency [1] | Potency [2] | Potency [3] | Potency [4]

CCOC(=O)C(=O)OCC
inactive: Potency [1] | Potency [2] | Potency [3] | Potency [4]

O=C(O)CO
inactive: Potency [1] | Potency [2] | Potency [3] | Potency [4]

CCCCCCCCCCC=O
inactive: Potency [1] | Potency [2] | Potency [3] | Potency [4]

OCCN1CN(CCO)CN(CCO)C1
inactive: Potency [1] | Potency [2] | Potency [3] | Potency [4]

CC[C@H]1OC(=O)[C@H](C)[C@@H](O[C@H]2C[C@@](C)(OC)[C@@H](O)[C@H](C)O2)[C@H](C)[C@@H](O[C@@H]2O[C@H](C)C[C@H](N(C)C)[C@H]2O)[C@](C)(OC)C[C@@H](C)C(=O)[C@H](C)[C@@H](O)[C@]1(C)O
inactive: Potency [1] | Potency [2] | Potency [3] | Potency [4]

O=CNc1ccccc1
inactive: Potency [1] | Potency [2] | Potency [3] | Potency [4]

O=C(C(Cl)Cl)N1CCOC12CCCCC2
inactive: Potency [1] | Potency [2] | Potency [3] | Potency [4]

COc1ccc2sc(C(=O)Nc3nnn[nH]3)c(OC(C)C)c2c1
inactive: Potency [1] | Potency [2] | Potency [3] | Potency [4]

CC(C)(C)c1ccc(N)cc1
inactive: Potency [1] | Potency [2] | Potency [3] | Potency [4]

FC1(F)C(F)(F)C(F)(F)C2(F)C(F)(F)C(F)(F)C(F)(F)C(F)(F)C2(F)C1(F)F (configuration not stated)
inactive: Potency [1] | Potency [2] | Potency [3] | Potency [4]

CC1CCC(=O)C1=O (configuration not stated)
inactive: Potency [1] | Potency [2] | Potency [3] | Potency [4]
